An excerpt weighted towards active compounds, which were near 7.3% of everything screened.
Rab9 prom act = activates the Rab9 promoter; Huh7 Rab9 promoter-luciferase reporter, luminescence, 24 h; Potency, µM (highest dose often 9.22 µM), inactives show at the top dose activation, negative = inhibition, most hits filed as activators; 320,000 compounds, 2.8% hits; AID 485297; note: % of control where 0% means no effect; nearly all actives have a fitted effect of over 60% in size
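Rab9 promoter-driven luciferase in stably transfected Huh7 cells; 1500 cells/well rested 2 h, exposed to compound in DMSO for 24 h at 37 °C, 5% CO2. Luminescence read 10 min after adding luciferase reagent at ambient temperature.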
FLuc counter = inhibits or activates purified firefly luciferase, miR-21 counter-screen | 360,000 compounds, 6.9% hits | purified FLuc, Km substrates, luminescence inhibition | P08659 | Potency, µM (titrated, usually from 57.5 µM), without a hit: at the highest dose activity change, negative = inhibition, actives largely listed as inhibitors;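 note: plate controls were vehicle for no effect and reference inhibitor for full effect; nearly all actives have a fitted effect of over 55% in size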
Target sequence (P08659 whole entry, looked up): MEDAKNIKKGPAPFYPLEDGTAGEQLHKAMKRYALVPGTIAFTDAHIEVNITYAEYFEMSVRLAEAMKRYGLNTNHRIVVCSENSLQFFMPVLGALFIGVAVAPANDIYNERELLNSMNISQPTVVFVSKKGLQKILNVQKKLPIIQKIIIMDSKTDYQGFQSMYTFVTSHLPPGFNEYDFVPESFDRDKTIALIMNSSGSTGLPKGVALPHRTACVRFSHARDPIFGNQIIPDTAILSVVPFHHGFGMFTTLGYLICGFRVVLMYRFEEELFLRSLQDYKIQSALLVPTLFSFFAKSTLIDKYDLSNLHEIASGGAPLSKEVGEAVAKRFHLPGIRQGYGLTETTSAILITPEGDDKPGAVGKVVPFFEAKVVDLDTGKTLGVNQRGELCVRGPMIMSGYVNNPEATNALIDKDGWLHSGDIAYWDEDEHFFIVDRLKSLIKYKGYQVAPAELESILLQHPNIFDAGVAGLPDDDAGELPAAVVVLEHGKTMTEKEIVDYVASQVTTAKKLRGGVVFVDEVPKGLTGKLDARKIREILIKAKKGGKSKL
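Purified P. pyralis luciferase, 10 nM final, with Km-level 10 uM D-luciferin and 10 uM ATP in 50 mM Tris acetate pH 7.5, 10 mM Mg acetate, 0.01% Tween-20, 0.05% BSA; 6-point qHTS titration about 60 µM downward; luminescence read.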
ELG1 genotoxic = genotoxicity induction in ELG1-luciferase HEK293T cells; HEK293T ELG1-luciferase reporter, luminescence, 16 h; Potency, µM (titrated, usually from 46 µM), for inactives: at the highest dose activity change, positive = activation, usual class: activators; 330,000 compounds, 1.3% hits; note: % of control where 0% means no effect; nearly all actives have a fitted effect of over 60% in size
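Step 1: seed 2,000 HEK293T ELG1-luciferase cells per well. Step 2: add compound or DMSO, incubate 16 hr at 37 °C. Step 3: ONE-Glo, 30 min at room temperature, read luminescence.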
NPC1 prom act = NPC1 promoter activation | Potency, µM (series often up to 9.22 µM), inactives show at the top dose activation, most hits filed as activators | 320,000 compounds, 2.4% hits | Huh7 NPC1 promoter luciferase reporter, 24 h | AID 485313; note: % of control where 0% means no effect; nearly all actives have a fitted effect of over 60% in size
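NPC1 promoter–luciferase Huh7 cells; 24 h compound; luminescence.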
KinaseGlo FLuc = blocks Kinase-Glo luciferase, a counter-screen artifact | Q27757 | Kinase-Glo luciferase, ATP luminescence, 8 min | Potency, µM (titrated, usually from 38.3 µM), for inactives: at the highest dose activity change, negative = inhibition, most hits filed as inhibitors | 200,000 compounds, 0.28% hits | AID 1379; note: % is set by controls: 0 for no effect and ±100 for the full control effect; nearly all actives have a fitted effect of over 60% in size
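Inhibition of Kinase-Glo luciferase light generation was assessed at 10 uM ATP in pH 7.2 imidazole buffer, with luminescence measured after eight minutes at ambient temperature.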
SMN2 splice up = SMN2 splice variant enhancement; HEK293 SMN2-luciferase splicing reporter, luminescence, 30-36 h; Potency, µM (highest dose often 46.1 µM), for the others: at the highest dose activity change, positive = activation, actives largely listed as activators; 210,000 compounds, 2.8% hits; note: % of control where 0% means no effect; nearly all actives have a fitted effect of over 55% in size
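HEK293 cells carry an SMN2 minigene-luciferase reporter in which exon 7 inclusion puts luciferase in frame. Cells were seeded at 2000 cells/well, attached for 10-12 hours, then exposed to compounds for 30-36 hours at 37C before ONE-Glo luminescence.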
* hit, by the source's call; ? = inconclusive; / = no result shown; [ ] = remark or other dose. Calls come from the whole dose curve; as a rule, active = well fitted curve in the direction sought with a large enough effect; inconclusive = small, poorly fitted or top-dose-only effect, or another doubt; inactive = no such curve, though single readings can be large; an effect the other way counts as inactive or inconclusive. Potency is the fitted concentration of half-maximal effect.

SMILES	Rab9 prom act	FLuc counter	ELG1 genotoxic	NPC1 prom act	KinaseGlo FLuc	SMN2 splice up
CCCOc1ccc(-c2nc3ccccc3c(=O)o2)cc1	/	0.67µM*	/	/	/	16µM*
CCc1ccccc1N(CC)C(=O)Cn1nc(Cc2ccncc2)c2ccccc2c1=O	/	-7%	/	/	/	2%
CC(C)Cn1c(=O)c2ccccc2n2c(CCC(=O)NCc3ccccc3Cl)nnc12	/	-3%	/	/	/	0%
O=C(c1ccco1)n1nc(-c2ccc(Cl)cc2)nc1NCc1ccco1	/	0%	/	/	-3%	15%
CC(=O)c1sc(NC(=O)c2oc3ccc(F)cc3c2C)nc1C	2.8µM*	1.9µM*	18%	2.2µM*	/	/
Cc1cc(=O)oc2cc(OCC(=O)N3CCN(c4ccccc4)CC3)c(Cl)cc12	2%	19µM*	0%	-1%	/	/
COc1cccc([C@@H]2Oc3ccc(OC)cc3[C@H](O)[C@H]2O)c1	/	/	/	/	-1%	10%
CCCC(=O)Nc1nnc(SCC(=O)NCc2ccc3c(c2)OCO3)s1	-2%	-4%	1%	-1%	-1%	10%
CC1=NN(C(N)=S)C(=O)C1N=Nc1ccc(C)c(Br)c1 (configuration not stated)	1.3µM*	1.7µM*	5.2µM*	1.8µM*	/	/
Cc1cc(OCCn2cc(C(=O)c3cccs3)c3ccccc32)ccc1Cl	/	1%	/	/	/	20%
O=C(NCC1CCCO1)c1ccccc1-c1nc(-c2ccc(Cl)cc2)no1 (configuration not stated)	-6%	15µM*	-7%	3%	2%	-4%
CCn1c(=O)n(-c2ccc(C)c(F)c2)c(=O)c2sc3ccccc3c21	/	0%	/	/	/	-8%
Cc1cc(N2CCN(C(=O)c3ccco3)CC2)n2ncnc2n1	1%	-2%	3%	-2%	1%	7%
NC(=O)C1CCN(c2nc(-c3ccc([N+](=O)[O-])cc3)cs2)CC1	/	1%	/	/	/	/
Cn1c(Cl)nc2ccccc21	-1%	2%	-3%	-7%	0%	?
N/C(=N\OC(=O)Cc1ccccc1)c1ccccc1Cl	26%	?	10%	13%	-1%	9%
CCOC(=O)c1[nH]c2cc(OC)c(OC)cc2c1N	17%	?	0%	-1%	1%	-8%
Cc1nnc(SCc2nc3ccccc3s2)n1-c1ccccc1	22%	15µM*	?	19%	1%	?
Cc1ccc(S(=O)(=O)N2CCOCC2)cc1NC(=O)COC(=O)CNC(=O)c1ccc(C(C)(C)C)cc1	-2%	0.95µM*	-2%	-2%	-5%	?
Cc1ccccc1NC(=O)CN1C(=O)c2ccccc2C1=O	-6%	-5%	-2%	2%	/	/
O=C(O)c1ccc(N/N=C/c2c[nH]c3ccccc23)cc1	-5%	0.43µM*	?	-9%	/	/
O=Nc1c(O)[nH]c2ccccc12.[Cu].[O-]/N=C1/C(=[OH+])Nc2ccccc21	/	/	/	/	0%[7.66 µM]	-6%[9.22 µM]
COc1ccc(-n2cc(CNCc3cnc4ccccn34)c(-c3cccc(F)c3)n2)cc1	1%	8.5µM*	-14%	5%	/	/
Cc1ccc(N2NC(=O)/C(=C/c3ccc(-c4ccc(Cl)c(C(=O)O)c4)o3)C2=O)cc1	-3%	11µM*	0%	0%	-2%	9%
Cc1nc2c(C(=O)NC(C)c3ccccc3)cnn2c(C)c1Cc1ccccc1 (configuration not stated)	/	-8%	/	/	/	/
SMILES	Rab9 prom act	FLuc counter	ELG1 genotoxic	NPC1 prom act	KinaseGlo FLuc	SMN2 splice up
Cc1ccc(-c2nc3ccccc3nc2NN)cc1	?	1.3µM*	8.2µM*	6%	/	/
COc1ccc(-n2cc(-c3ccccc3)nc2SC)cc1	?	13µM*	?	?	-1%	20µM*
COc1ccc(C(=O)Nc2cccc(C(=O)N3CCN(C)CC3)c2)cc1	?	-10%[2.3 µM]	7%	?	1%	?
Cc1ccc(NC(=O)Nc2nnc(SCC(=O)N3CCC(C)CC3)s2)cc1	/	19µM*	/	/	/	/
Cc1ccc(OCc2cc(C(=O)N(C)CCc3ccccn3)no2)cc1C	3.5µM*	13µM*	10%[9.26 µM]	?	/	/
COc1cccc(NC(=O)c2ccccc2Oc2ccccc2)c1	7%	-1%	-5%	0%	/	/
C=CC[C@@H](C(=O)O)c1ccccc1	/	/	/	/	-3%[7.66 µM]	3%[9.22 µM]
CCc1ccc(NC(=O)CN(c2ccc(C)cc2)S(=O)(=O)c2cccs2)cc1	/	-11%	/	/	/	-6%
CC(=O)c1ccc(NC(=O)CSc2ccc3nc(-c4ccccc4)cn3n2)cc1	/	12µM*	/	/	/	/
O=C(O)c1ccc(COc2ccc3ccccc3c2)o1	?	19µM*	?	?	/	/
COc1cc(OC)c(NC(=O)CCc2nc(-c3ccc(C)cc3)no2)cc1Cl	11%	21µM*	0%	7%	-4%	11%
O=C(NC(=S)Nc1cc([N+](=O)[O-])ccc1O)c1ccc2c(c1)OCO2	0.32µM*	1.5µM*	1µM*	0.32µM*	/	/
O=C(c1ccco1)N1CCC2(CCCN(C(c3ccccc3)c3ccccc3)C2)CC1	/	/	/	/	1%	-16%
OCCNc1ncnc2c1cnn2Cc1ccccc1	-4%	-2%	0%	1%	/	/
Cc1ccc(C(=O)N/N=C\c2cc3c(cc2Br)OCO3)cn1	-6%	2%	?	-7%	/	/
C/C=C/c1ccc(OCCOc2cc(C=O)ccc2OC)c(OC)c1	8%	13µM*	15%	12%	0%	16µM*
COC(=O)N1CCC2(CC1)CCN(C(c1ccccc1)c1ccccc1)CC2	/	/	/	/	1%	-8%
CCCc1ccc(-c2ccc(C(=O)O)cc2)nc1	0.4µM*	1.5µM*	?	?	-1%	2.5µM*
Cc1ccc(C(=O)Nc2ccccc2C(=O)NC(Cc2ccccc2)C(=O)O)cc1 (configuration not stated)	24%	11µM*	13%	14%	6%	13%
CC(C)CN1C(=O)c2ccc(C(=O)Nc3ccccn3)cc2C1=O	?	2.7µM*	?	?	-3%	-5%
Clc1ccc(CN2CCc3nc(Nc4ccc5c(c4)OCCO5)ncc3C2)cc1	/	-20%	/	/	/	/
